The record followed here is PubChem BioAssay (Tox21).

Unmarked numbers belong to inactive results. Results filed as inconclusive are left out. Active and inactive are the calls of the source. Unless noted, the call rests on the fitted dose curve.

The nature of experiment [1]: Nuclear factor erythroid 2-related factor 2/antioxidant responsive element (Nrf2/ARE) small molecule agonists: luciferase reporter gene qHTS assay in human keratinocytes (AID 1919969). Further: nearly all actives have a fitted effect of over 35% in size. Further: potency means the concentration at half of the fitted maximal effect. In general terms: A reporter such as luciferase makes a cellular process visible.
Experiment [2] concerns the target KiSS-1 receptor (Homo sapiens) (UniProt Q969F8). In words: Human kisspeptin (KISS1R) small molecule agonists, calcium flux assay in KISS1R-HEK293 cells (AID 1920064; active means well fitted activation curve with a large enough effect in the repeat runs). Put shortly:
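Cell line: HEK293, stable human KISS1R. Dye loading 1 h at 37 C after 18 h culture. Read: kinetic fluorescence, 480/540 nm, 3 min at 1 s intervals.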
In general terms: A change in cytosolic calcium serves as a functional read-out for many receptors and channels.

Experiment [3] can be described thus: G protein-coupled receptor (GPCR) small molecule agonists, calcium flux assay: HEK293 wild type cell line counter screen (AID 1920065). Put shortly: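 Tox21 10K compounds, 15 concentrations each in triplicate, pin-transferred in DMSO onto dye-loaded cells; kinetic read at 480/540 nm for 3 min, 1 s intervals.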
The nature of experiment [4]: p53 small molecule agonists, cell-based qHTS assay with human liver microsomes (AID 1963577).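 Further: p53 response element beta-lactamase reporter cells with liver microsomes plus NADPH.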 A digest of the protocol:
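16 h, 37 C exposure of p53RE-bla cells to compounds with human liver microsomes and NADPH (0.5 mg/mL final each); detection via LiveBLAzer mixture, 2 h dark at room temperature.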

Experiment [5] in a line: p53 small molecule agonists, cell-based qHTS assay with rat liver microsomes (AID 1963578). A digest of the protocol:
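With rat liver microsomes and NADPH present (0.5 mg/mL final each), p53RE-bla cells are treated with compound for 16 h at 37 C. LiveBLAzer detection mixture is then applied for 2 h at room temperature in the dark.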
In general terms: qHTS replaces the single test concentration by a dilution series.

A short description of experiment [6]: p53 small molecule agonists, cell-based qHTS assay with rat liver microsomes: qHTS cell viability counter screen (AID 1963580). Further: nearly all actives have a fitted effect of over 45% in size. A digest of the protocol: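 Cytotoxicity counter screen: intracellular ATP measured by CellTiter-Glo luminescence in the same wells as the beta-lactamase reporter read, on HCT-116 p53RE-bla cells exposed 16 h at 37 C to compounds with rat liver microsomes and NADPH, each 0.5 mg/mL final.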

Experiment [7] in a line: cAMP Responsive Elements (CRE) small molecule agonists, cell-based qHTS assay (AID 1963590). Put shortly: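 HEK 293T cells stably bearing CRE-bla were plated at 2,000 cells per well and rested 18 h. Compounds, positive controls or DMSO were added for 3 h at 37 C. LiveBLAzer B/G substrate was then loaded for 2 h at room temperature.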
Experiment [8] can be described thus: cAMP Responsive Elements (CRE) small molecule antagonists, cell-based qHTS assay (AID 1963591; active means well fitted inhibition curve with a large enough effect in the signal ratio in the repeat runs, not every such curve was filed as active; the % refers to the signal ratio). Put shortly:
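First, CRE-bla HEK293T cells settled 18 h at 37 C. Next, compound and 0.25 uM final NKH477 were applied for 3 h. Last, LiveBLAzer B/G substrate was loaded for 2 h at room temperature.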

The target in experiment [9] is Beta-2 adrenergic receptor (Homo sapiens) (UniProt P07550). The experiment is described as follows: Adrenergic beta2 receptor (ADRB2) small molecule antagonists, cell-based qHTS assay (AID 1963592). Further: series mostly up to about 92 µM; nearly all actives have a fitted effect of over 50% in size. Put shortly:
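Assay format: CHO-ADRB2 cells, 18-20hr seeding at 37C/5% CO2, then compound plus 1nM isoproterenol agonist mix for 0.5hr RT. Homogeneous time-resolved fluorescence cAMP detection after 1hr, expressed as 665/615 nm ratio.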

The target is the same in experiment [10]. The experiment is described as follows: Adrenergic beta2 receptor (ADRB2) small molecule agonists, cell-based qHTS assay (AID 1963593).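 Further: CHO cells stably overexpressing human ADRB2.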 A digest of the protocol: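 CHO cells stably over-expressing ADRB2 were plated overnight at 37C, then dosed with compounds plus a stimulation mix containing 100uM IBMX and 25uM Ro-20-1724 for 0.5hr at room temperature. cAMP was measured by HTRF competition, 1hr.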

In experiment [11] the target is D(2) dopamine receptor (Homo sapiens) (UniProt P14416). In words: Dopamine D2 receptor (DRD2) small molecule agonists, cell-based qHTS assay (AID 1963594). Further: nearly all actives have a fitted effect of over 35% in size. Put shortly: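 HEK293 cells stably expressing human DRD2, pre-treated with PDE inhibitor Ro20-1724 (0.1 mM final) and compound 10 min at room temperature, then stimulated with NKH477 (200nM […]) for 30 min. cAMP read by HTRF (665/620 nm).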

The target is the same in experiment [12]. In words: Dopamine D2 receptor (DRD2) small molecule antagonists, cell-based qHTS assay (AID 1963595; active means well fitted inhibition curve with a large enough effect in the signal ratio in the repeat runs, with a control signal flat; the % refers to the signal ratio). A digest of the protocol:
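HEK293 cells stably expressing DRD2, preincubated with 0.1 mM Ro20-1724 and compounds 10 min, were stimulated with 200 nM NKH477 plus 12 nM quinpirole for 30 min at room temperature; cAMP measured by HTRF (665/620 nm).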

A short description of experiment [13]: p53 small molecule agonists, cell-based qHTS assay with human liver microsomes: qHTS cell viability counter screen (AID 1963579). Further: nearly all actives have a fitted effect of over 45% in size. A digest of the protocol: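 In this multiplexed counter screen, the reporter plates were subsequently treated with CellTiter-Glo so that cell viability, reflected by luminescence, could be recorded for p53RE-bla cells dosed 16 h with compounds under microsomal activation (HLM and NADPH).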

A short description of experiment [14]: p53 small molecule agonists, cell-based qHTS assay: qHTS cell viability counter screen (AID 1963581). Further: nearly all actives have a fitted effect of over 45% in size. Put shortly: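 ATP content measured by luminescence in HCT-116 p53RE-bla cells treated 16 h at 37 C, same wells as the reporter screen.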
Experiment [15] is described as follows: p53 small molecule agonists, cell-based qHTS assay (AID 1963582; active means well fitted activation curve with a large enough effect in the signal ratio in the repeat runs, not every such curve was filed as active; the % refers to the signal ratio; further: potency means the concentration at half of the fitted maximal effect). A digest of the protocol: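 16 h compound exposure (37 C) of p53 response element–bla cells, preceded by 5 h recovery at 37 C/5% CO2; read-out via LiveBLAzer B/G FRET substrate, 2 h RT, fluorescence intensity.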
The target of experiment [16] is 5-hydroxytryptamine receptor 2A (Homo sapiens) (UniProt P28223). The experiment is described as follows: 5-hydroxytryptamine receptor 2A (HTR2A) small molecule agonists, cell-based qHTS assay (AID 1963587). Further: nearly all actives have a fitted effect of over 30% in size. Further: potency means the concentration at half of the fitted maximal effect. A digest of the protocol: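 CHO cells stably expressing human HTR2A, plated 18 h, loaded with calcium dye 1 h at 37 C. Agonist mode: compounds added and intracellular calcium fluorescence recorded kinetically for 2 min at 1 sec intervals.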

The target of experiment [17] is Muscarinic acetylcholine receptor M1 (Homo sapiens) (UniProt P11229). In words: Cholinergic receptor muscarinic 1 (CHRM1) small molecule antagonists, cell-based qHTS assay (AID 1963588). Further: nearly all actives have a fitted effect of over 40% in size. Further: potency means the concentration at half of the fitted maximal effect. A digest of the protocol: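 Compounds were tested at 15 concentrations in three independent runs. Dye-loaded CHRM1-CHO cells were exposed 5 min at room temperature before stimulation by acetylcholine added at 50nM. Intracellular calcium was read kinetically on FDSS for 3 min.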

Experiment [18] shares this target. The experiment is described as follows: Cholinergic receptor muscarinic 1 (CHRM1) small molecule agonists, cell-based qHTS assay (AID 1963589). Further: nearly all actives have a fitted effect of over 35% in size. Put shortly:
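Homogeneous fluorescence calcium flux, agonist mode. Human M1-expressing CHO cells; compound dosed at 15 concentrations, three independent runs; signal sampled every 1 sec.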

The target of experiment [19] is 5-hydroxytryptamine receptor 2A (Homo sapiens) (UniProt P28223). The experiment is described as follows: 5-hydroxytryptamine receptor 2A (HTR2A) small molecule antagonists, cell-based qHTS assay (AID 1963586). Further: nearly all actives have a fitted effect of over 45% in size. Further: potency means the concentration at half of the fitted maximal effect. A digest of the protocol: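 CHO cells stably expressing human HTR2A were plated for 18 h at 37 C, then loaded with calcium dye for 1 h. Compounds were preincubated 5 min at room temperature before DOI (4 nM solution) was added. Kinetic fluorescence was read for 3 min.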

Chain of Muscarinic acetylcholine receptor M1 (Homo sapiens) (P11229 whole entry, looked up): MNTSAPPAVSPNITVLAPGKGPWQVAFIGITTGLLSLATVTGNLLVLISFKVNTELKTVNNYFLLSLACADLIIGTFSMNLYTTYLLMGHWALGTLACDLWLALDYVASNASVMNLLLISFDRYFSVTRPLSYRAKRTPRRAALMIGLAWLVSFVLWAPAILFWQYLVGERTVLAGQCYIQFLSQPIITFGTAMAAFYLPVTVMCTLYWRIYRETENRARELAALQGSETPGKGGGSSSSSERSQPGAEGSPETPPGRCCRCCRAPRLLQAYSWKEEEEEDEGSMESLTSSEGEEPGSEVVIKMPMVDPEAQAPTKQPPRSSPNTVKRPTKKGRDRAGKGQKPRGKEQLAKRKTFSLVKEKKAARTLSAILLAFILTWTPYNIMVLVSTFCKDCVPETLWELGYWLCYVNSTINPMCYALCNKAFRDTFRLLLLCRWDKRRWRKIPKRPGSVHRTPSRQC
Chain of 5-hydroxytryptamine receptor 2A (Homo sapiens) (P28223 whole entry, looked up): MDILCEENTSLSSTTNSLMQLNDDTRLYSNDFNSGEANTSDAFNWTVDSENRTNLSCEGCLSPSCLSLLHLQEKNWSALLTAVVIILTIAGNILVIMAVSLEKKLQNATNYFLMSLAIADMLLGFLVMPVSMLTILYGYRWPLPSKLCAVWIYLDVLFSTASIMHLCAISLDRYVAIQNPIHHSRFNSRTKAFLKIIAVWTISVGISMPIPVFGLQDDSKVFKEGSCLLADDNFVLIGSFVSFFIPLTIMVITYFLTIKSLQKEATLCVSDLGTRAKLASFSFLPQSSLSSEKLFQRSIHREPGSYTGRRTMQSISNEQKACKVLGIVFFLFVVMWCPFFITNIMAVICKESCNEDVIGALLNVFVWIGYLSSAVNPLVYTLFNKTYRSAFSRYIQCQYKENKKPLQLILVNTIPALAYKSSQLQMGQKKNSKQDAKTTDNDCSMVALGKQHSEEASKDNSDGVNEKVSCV
Chain of D(2) dopamine receptor (Homo sapiens) (P14416 whole entry, looked up): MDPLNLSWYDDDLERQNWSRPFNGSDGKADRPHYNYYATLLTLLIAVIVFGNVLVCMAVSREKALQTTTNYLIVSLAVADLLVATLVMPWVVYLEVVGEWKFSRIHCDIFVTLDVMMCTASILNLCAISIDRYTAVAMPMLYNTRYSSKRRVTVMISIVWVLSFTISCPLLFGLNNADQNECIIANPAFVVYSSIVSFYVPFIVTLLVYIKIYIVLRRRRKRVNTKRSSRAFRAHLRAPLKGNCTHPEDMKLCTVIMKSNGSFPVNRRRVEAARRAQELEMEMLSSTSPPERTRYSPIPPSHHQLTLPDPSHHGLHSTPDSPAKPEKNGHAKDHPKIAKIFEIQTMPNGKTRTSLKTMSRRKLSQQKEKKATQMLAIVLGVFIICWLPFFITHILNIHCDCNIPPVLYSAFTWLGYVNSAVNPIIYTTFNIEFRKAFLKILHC
Chain of KiSS-1 receptor (Homo sapiens) (Q969F8 whole entry, looked up): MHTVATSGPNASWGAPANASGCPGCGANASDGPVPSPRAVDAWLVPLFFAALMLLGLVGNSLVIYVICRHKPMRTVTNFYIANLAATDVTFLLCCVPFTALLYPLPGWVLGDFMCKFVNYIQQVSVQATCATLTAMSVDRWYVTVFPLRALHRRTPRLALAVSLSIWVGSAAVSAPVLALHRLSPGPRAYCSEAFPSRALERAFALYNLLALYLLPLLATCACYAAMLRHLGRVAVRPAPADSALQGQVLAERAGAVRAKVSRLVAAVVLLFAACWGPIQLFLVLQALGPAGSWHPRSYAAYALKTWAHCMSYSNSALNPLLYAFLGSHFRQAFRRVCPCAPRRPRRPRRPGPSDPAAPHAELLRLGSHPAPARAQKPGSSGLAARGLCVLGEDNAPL
Chain of Beta-2 adrenergic receptor (Homo sapiens) (P07550 whole entry, looked up): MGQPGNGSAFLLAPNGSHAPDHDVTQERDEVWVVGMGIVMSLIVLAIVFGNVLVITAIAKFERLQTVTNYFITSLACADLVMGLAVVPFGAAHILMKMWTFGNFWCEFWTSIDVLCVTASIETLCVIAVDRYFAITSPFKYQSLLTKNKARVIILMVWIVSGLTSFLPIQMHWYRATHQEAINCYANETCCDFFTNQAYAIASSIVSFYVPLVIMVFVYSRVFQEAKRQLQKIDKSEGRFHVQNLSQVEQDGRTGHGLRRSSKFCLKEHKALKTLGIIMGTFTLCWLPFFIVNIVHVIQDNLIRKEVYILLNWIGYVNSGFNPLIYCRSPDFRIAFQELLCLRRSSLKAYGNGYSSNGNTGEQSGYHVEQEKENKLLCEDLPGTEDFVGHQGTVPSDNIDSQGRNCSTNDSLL

For the molecule `NC(N)=N/N=C/c1c(Cl)cccc1Cl`, the Potency entry in experiment [1], in experiment [2], in experiment [3], in experiment [4], in experiment [5] and in [6] was “inactive” each time. Also, the Potency entry in [7], in experiment [8], in experiment [9], in experiment [10], in experiment [11] and in experiment [12] was “inactive” throughout.
For the molecule `CCc1ccc(O)c(C(C)(C)C)c1`, the Potency result in [1], in experiment [2], in experiment [3], in [5], in experiment [13] and in experiment [14] was “inactive” in each case. Moreover, the Potency entry in experiment [15], in experiment [18], in [9] and in [11] was “inactive” in each case. Besides, the Potency in [16] was 49 µM (active); in experiment [17], 37.5 µM (active).
For the molecule `CC(=O)[C@]1(O)Cc2c(O)c3c(c(O)c2[C@@H](O[C@H]2C[C@H](N)[C@H](O)[C@H](C)O2)C1)C(=O)c1ccccc1C3=O`, in [1], the Potency was 2.66 µM (active). The Potency entry in experiment [2], in experiment [3], in experiment [14] and in experiment [7] was “inactive” in each case.
On to `CCN1CCN(C(=O)N[C@@H](C(=O)N[C@@H]2C(=O)N3C(C(=O)O)=C(CSc4nnnn4C)CS[C@H]23)c2ccc(O)cc2)C(=O)C1=O`, for which the Potency result in experiment [1], in experiment [3], in experiment [4], in experiment [5], in experiment [6] and in [14] was “inactive” throughout. Moreover, the Potency result in [15], in experiment [19], in experiment [16], in [18], in experiment [7] and in [8] was “inactive” throughout. For the same molecule, the Potency result in experiment [9], in experiment [11] and in experiment [12] was “inactive” throughout.
Take `CN(C)c1ccc(N=Nc2ccccc2C(=O)O)cc1`: in experiment [1], the Potency was 61.1 µM (active). Besides, the Potency entry in experiment [2], in experiment [3], in experiment [4], in experiment [5], in [19] and in experiment [16] was “inactive” throughout. In addition, the Potency result in [17], in experiment [18], in [9], in [11] and in experiment [12] was “inactive” each time.
With `Cc1cc(=O)oc2cc(N(C)C)ccc12`, the Potency result in experiment [1], in experiment [2], in experiment [3], in experiment [5], in experiment [13] and in [6] was “inactive” in each case. The Potency result in experiment [14], in experiment [19], in experiment [16], in experiment [17], in [18] and in experiment [9] was “inactive” in each case. Moreover, the Potency result in [12] is “inactive”. Besides, in [15], the Potency is 32.4 µM (active).
Regarding `c1ccc(OCc2ccc(CCCN3CCOCC3)cc2)cc1`, the Potency result in experiment [1], in [2], in experiment [3], in experiment [5], in experiment [13] and in experiment [6] was “inactive” each time. The Potency result in [14], in experiment [16], in [18], in [7], in experiment [9] and in [11] was “inactive” in each case. Further, the results for the Potency in [19] and in experiment [17] were 20.5 µM (active) and 2.05 µM (active), respectively.
